From PubChem
Sampled rows, rich in hits. Any-hit rate of the full collection: about 2.2%.
APP 5UTR inh: APP translation inhibition; 190,000 compounds, 0.82% hits; inhibition, % at 2 µM; SH-SY5Y APP 5'UTR-luciferase reporter, luminescence; AID 1285;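 active = inhibition above a set limit, derived from the sample mean plus 3 SD, cut at about 45% in these data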
IEC-6 cytotox: IEC-6 cytotoxicity, counter-screen for KLF5 inhibitors; luminescence viability; inhibition, % at 5 µM; 290,000 compounds, 0.78% hits; in the data active = inhibition above about 22%;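 note: 0% = plate median of test compound wells and 100% = cytotoxic reference compound wells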
KLF5 inhibitor: inhibitors of KLF5 expression; DLD-1 KLF5 promoter-luciferase reporter, luminescence; inhibition, % at 5 µM; 290,000 compounds, 0.23% hits; AID 1700;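 active = inhibition above a per-plate limit of that plate's mean compound inhibition plus 3 SD, cut at about 60% in these data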;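 note: 0% = DMSO wells and 100% = LY294002 at 200 µM; higher means less KLF5 promoter-driven luciferase light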
aSyn 5UTR inh: MLPCN primary screen, SNCA 5' untranslated region; alpha-synuclein 5'UTR reporter, inhibitor activity; inhibition, % (tested at 7.5 µM); 300,000 compounds, 0.82% hits; in the data active = inhibition above about 60%;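 note: H4 neuroglioblastoma cells stably carrying SNCA 5'UTR luciferase fusion; 0% = DMSO wells and 100% = positive control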
Ba/F3 V617F tox: lowers viability of Ba/F3 cells expressing EpoR and JAK2V617F; ATP luminescence; inhibition, % at 5.6 µM; 220,000 compounds, 1.1% hits; AID 1446;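 active = inhibition above the campaign mean plus 3 SD over all tested compounds, cut at about 24% in these data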;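 note: cytokine-independent growth of Ba/F3 cells driven by EpoR plus mutant JAK2; 0% = DMSO-treated cells and 100% = JAK inhibitor I control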
BaF3 tox: parental Ba/F3 viability inhibition as JAK2V617F counter-screen. 220,000 compounds, 1.1% hits. inhibition, % at 5.6 µM. CellTiter-Glo ATP luminescence;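 active = inhibition above a per-campaign cutoff, the mean inhibition of all tested compounds plus 3 SD, cut at about 27% in these data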;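 note: 0% = DMSO wells and 100% = JAK Inhibitor I control wells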
* hit, by the source's call; / = not tested or not shown.

SMILES	APP 5UTR inh	IEC-6 cytotox	KLF5 inhibitor	aSyn 5UTR inh	Ba/F3 V617F tox	BaF3 tox
Cc1ccc(NC(=O)c2ccc(CNS(=O)(=O)c3cccc(C(F)(F)F)c3)cc2)cc1	17	5	-21	12	4	33*
CC(C)CNC(=O)NC(=O)COc1ncnc2sccc12	-3	-2	-26	15	-3	0
O=C(CSc1n[nH]c(-c2ccc(Cl)cc2Cl)n1)Nc1ccccn1	38	0	-23	-1	0	6
O=[N+]([O-])c1ccc(O)c2ncccc12	-7	-4	7	72*	-6	4
COCCNc1nc2c(c(=O)n(C)c(=O)n2C)n1Cc1cccc(C(F)(F)F)c1	-1	-6	-59	2	59*	60*
Cc1oc(-c2cc(F)cc(F)c2)nc1CN1CCN(C(=O)c2ccco2)CC1	/	-1	0	5	/	/
CC12C(=O)N(c3cccc(OC(=O)c4ccco4)c3)C(=O)C1C1c3ccccc3C2c2ccccc21 (configuration not stated)	52*	-2	-16	21	-3	4
COc1ccc(/C=N\NC(=O)COc2ccc(Cl)cc2Cl)c(C(=O)O)c1OC	4	-1	-21	-26	0	4
Cc1cc(NC(=O)COC(=O)c2ccc(S(=O)(=O)N3CCCC3)cc2)no1	-8	-1	-18	7	-1	5
Cc1c(Cl)cnc(NC(=O)COC(=O)c2ccc3ncsc3c2)c1Cl	6	-5	13	67*	-3	0
CC1=CC(C)(C)Nc2ccc(OC(=O)c3cccnc3)cc21	32	9	-12	15	41*	90*
O=C(O)CSc1cccc[n+]1[O-]	2	-5	-23	14	-3	1
CC1=CC(C)(C)Nc2ccc(OC(=O)C(C)N3C(=O)c4ccccc4C3=O)cc21 (configuration not stated)	17	-2	9	19	1	80*
O=[N+]([O-])c1ccc(C[n+]2cccc3c4ccccc4ccc32)cc1	4	-11	-22	17	90*	74*
COc1ccc(N(C)C(=O)C2CCN(S(=O)(=O)c3cccc4nonc34)CC2)cc1	/	3	-25	14	/	/
CS(=O)c1nc(-c2ccc(Br)cc2)cc(-c2ccccc2)c1C#N (configuration not stated)	94*	3	-6	120*	5	-4
CC(C)Oc1ccc(S(=O)(=O)N2CCOCC2)cc1NC(=O)c1ccc(N2CCCC2=O)cc1	/	2	-11	1	/	/
COc1cc(SC)ccc1C(=O)Nc1ccc(C)cc1	-184	2	-70	-142	-2	5
CCOCC(=O)Nc1cccc(C(=O)OCC)c1	10	-2	-2	-27	-3	98*
CCN(CC)S(=O)(=O)c1ccc(Oc2ccc(S(=O)(=O)N(CC)CC)cc2)cc1	0	-1	-18	14	33*	40*
O=C(CSc1ncnc2nc[nH]c12)Nc1nnc(SCc2ccc(Cl)c(Cl)c2)s1	-21	5	7	-13	5	28*
C=C[C@@]1(C)CC(=O)[C@]2(O)[C@@]3(C)[C@@H](O)CCC(C)(C)[C@@H]3[C@H](OC(C)=O)[C@H](O)[C@@]2(C)O1	/	/	/	66*	/	/
COc1ccc(CNC(=O)CN(C(=O)c2csnn2)c2ccc(F)cc2)cc1	/	4	-62	-11	/	/
O=C(c1cc([N+](=O)[O-])ccc1Cl)N1CCc2ccccc21	/	1	-19	23	/	/
CC(=O)Nc1ccc(NC(=O)C(=O)c2cn(CC(=O)N3CCCC3)c3ccccc23)cc1	/	0	-23	-16	/	/
SMILES	APP 5UTR inh	IEC-6 cytotox	KLF5 inhibitor	aSyn 5UTR inh	Ba/F3 V617F tox	BaF3 tox
COc1ccc(C(O)C(CN2CCOCC2)c2ccccc2)cc1F (configuration not stated)	-7	-3	-45	26	2	6
CCC(=O)N1CCc2cc(S(=O)(=O)CCC(=O)Nc3ccc(CC)cc3)ccc21	-6	-2	-46	17	-1	93*
Cc1ccc(NC(=S)N=Nc2c(O)n(C)c3ccc(S(=O)(=O)N4CCOCC4)cc23)cc1C	70*	-3	8	77*	-1	2
O=C(Oc1ccccc1C(=O)Nc1ccccc1)c1ccccc1Br	58*	8	-49	12	0	5
O=C(O)C1CCN(C(=O)CSc2nc3ccccc3c(=O)n2-c2ccc(Cl)cc2)CC1	/	-3	11	-6	/	/
C#CC[N+](CC)(CC)CC#Cc1ccccc1	/	1	7	-7	59*	62*
CCN(CC)CCCNc1oc(/C=C/c2ccccc2)nc1C#N	/	3	-29	-64	-4	3
CCc1ccc(NC(=O)CSC2=C(C#N)C(c3ccco3)C3=C(CCCC3=O)N2)cc1 (configuration not stated)	-22	-1	-30	0	-7	-1
c1ccc(OCC2CCNCC2)nc1	/	8	-11	6	/	/
COc1ccc(NC(=O)C2CCCN(S(C)(=O)=O)C2)cc1Cl (configuration not stated)	/	-2	-27	17	/	/
CC(=O)c1cccc(NC(=O)Cn2cnc(S(=O)(=O)N3CCCC3)c2)c1	/	-12	-23	6	/	/
COC(=O)C1=CN(c2ccc(OC)cc2)C=C(C(=O)OC)C1c1cc(OC)c(OC)cc1OC	/	-3	5	8	/	/
CCOC(=O)c1ccc(N2C(=O)CC(N3CCC(Nc4ccc(F)cc4)CC3)C2=O)cc1 (configuration not stated)	17	3	16	-5	4	49*
COc1ccc(N2CCN(c3ncnc4c3[nH]c3ccccc34)CC2)cc1	/	1	-56	1	-2	6
CCCc1c(C(=O)N/N=C/c2cccc3ccccc23)nnn1-c1nonc1N	/	7	-5	7	/	/
CCOC(=O)N1CCN(Cc2nc3cc(NC(=O)CC)ccc3n2C)CC1	/	-6	-21	-15	/	/
O=C(CNS(=O)(=O)c1ccccc1)Nc1ccc(C(F)(F)F)cc1	68*	-3	-57	-2	-2	3
O=C1NC(=O)C(CC(=O)N(Cc2cccs2)C2(C(=O)NC3CCCCC3)CCCCC2)N1 (configuration not stated)	5	0	-22	16	5	88*
CCCC(=O)NC(c1ccccc1Cl)c1c(O)ccc2ccccc12 (configuration not stated)	-11	-4	-14	6	6	9
CN(C)CCCN(Cc1cc2cc3c(cc2[nH]c1=O)OCO3)C(=S)Nc1cccc(Cl)c1	3	0	-24	-45	36*	46*
COc1ccc2cc(-c3cc(C(=O)O)c4ccccc4n3)ccc2c1	-84	3	41	78*	13	15
CC(C)NC(=O)c1ccccc1NC(=O)/C=C/c1cccc([N+](=O)[O-])c1	29	-1	-16	63*	0	6
Cc1c(C(=O)N/N=C/c2c(O)ccc3ccccc23)nnn1-c1nonc1N	/	0	48	63*	/	/
